Results published in PubChem BioAssay (NCI).
This is part of a sample that, as a whole, favours compounds with a hit. Of some 83,000 tested, about 20% had one in any assay.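 In brief: 96-well plates, 48 h treatment, single concentration, percent growth endpoint.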 Activity calls are given as the source filed them. The calls were made as follows: active = growth percent below 10; inactive = the rest.

Legend:
Experiment in all cases: NCI-60 one-dose screen, 48 h (100 = growth as untreated, 0 = no growth, -100 = all killed)
Details in all cases: 10 µM unless noted
HCT-15 colon = system: HCT-15 colon
HT29 colon = system: HT29 colon
SNB-75 CNS = system: SNB-75 CNS
SNB-19 CNS = system: SNB-19 CNS
U251 CNS = system: U251 CNS
PC-3 prostate = system: PC-3 prostate
SK-MEL-5 melanoma = system: SK-MEL-5 melanoma
UACC-62 melanoma = system: UACC-62 melanoma
LOX IMVI melanoma = system: LOX IMVI melanoma
SK-MEL-28 melanoma = system: SK-MEL-28 melanoma
SK-MEL-2 melanoma = system: SK-MEL-2 melanoma
EKVX NSCLC = system: EKVX NSCLC
SN12C renal = system: SN12C renal
UO-31 renal = system: UO-31 renal
TK-10 renal = system: TK-10 renal
ACHN renal = system: ACHN renal
CAKI-1 renal = system: CAKI-1 renal
A498 renal = system: A498 renal
CCRF-CEM leukemia = system: CCRF-CEM leukemia
MOLT-4 leukemia = system: MOLT-4 leukemia

Measured: growth

C#C[C@]1(O)CC[C@H]2[C@@H]3CC=C4c5sc(-c6cccc(C)c6)nc5CC[C@]4(C)[C@H]3CC[C@@]21C
inactive: HCT-15 colon 56.6% | HT29 colon 38.8% | SNB-75 CNS 13.8% | SNB-19 CNS 86.7% | U251 CNS 71.8% | PC-3 prostate 40.5% | SK-MEL-5 melanoma 82.5% | UACC-62 melanoma 77.3% | LOX IMVI melanoma 55% | SK-MEL-28 melanoma 55.9% | SK-MEL-2 melanoma 86.9% | EKVX NSCLC 68% | SN12C renal 71.3% | UO-31 renal 34.1% | TK-10 renal 110% | ACHN renal 63.7% | CAKI-1 renal 27.2% | A498 renal 94.9% | CCRF-CEM leukemia 49.6% | MOLT-4 leukemia 44.2%

CCN1C(=O)N(CC)C2C1NN=c1s/c(=C\c3ccc([N+](=O)[O-])cc3)c(=O)n12 (stereo not given)
inactive: HCT-15 colon 16.3% | SNB-19 CNS 31.6% | U251 CNS 20.8% | PC-3 prostate 32.6% | SK-MEL-5 melanoma 27.6% | UACC-62 melanoma 27.7% | LOX IMVI melanoma 36.8% | SK-MEL-28 melanoma 64.1% | SK-MEL-2 melanoma 70.4% | EKVX NSCLC 52.3% | SN12C renal 29.6% | UO-31 renal 37.5% | TK-10 renal 69.1% | ACHN renal 41.9% | CAKI-1 renal 37.1% | A498 renal 18.6% | CCRF-CEM leukemia 11.2% | MOLT-4 leukemia 15.8%
active: HT29 colon 5.2% | SNB-75 CNS 0.315%

CC(=O)Cc1nsc(NC(=O)c2cc(-c3cc(Cl)ccc3Cl)oc2C)n1
inactive: HCT-15 colon 103% | HT29 colon 107% | SNB-75 CNS 94.7% | SNB-19 CNS 102% | U251 CNS 97.4% | PC-3 prostate 96.8% | SK-MEL-5 melanoma 99.1% | UACC-62 melanoma 95% | LOX IMVI melanoma 96.3% | SK-MEL-28 melanoma 108% | SK-MEL-2 melanoma 101% | EKVX NSCLC 98.4% | SN12C renal 101% | UO-31 renal 107% | TK-10 renal 151% | ACHN renal 106% | CAKI-1 renal 98.9% | A498 renal 105% | CCRF-CEM leukemia 108% | MOLT-4 leukemia 101%

O=C1NCCN1/N=C/c1c(Cl)n(Cc2ccc(Cl)cc2)c2ccccc12
inactive: HCT-15 colon 93.3% | HT29 colon 111% | SNB-75 CNS 94.4% | SNB-19 CNS 107% | U251 CNS 75.5% | PC-3 prostate 89% | SK-MEL-5 melanoma 68% | UACC-62 melanoma 53.5% | LOX IMVI melanoma 72.7% | SK-MEL-28 melanoma 112% | SK-MEL-2 melanoma 91.7% | EKVX NSCLC 88.9% | SN12C renal 85.8% | UO-31 renal 72.4% | TK-10 renal 90.8% | ACHN renal 94.4% | CCRF-CEM leukemia 89% | MOLT-4 leukemia 65.6%
active: CAKI-1 renal -18.9% | A498 renal -85.5%
